# Inconclusive results are not listed. Entries that show only a call come without a potency. Activity calls are given as the source filed them. Calls follow the shape of the dose curve; as a rule, active = well fitted activation curve with a large enough effect in the repeat runs; inconclusive = weak or mixed curves; inactive = flat fitted curve, though single readings scatter.
# Test: A CellTox Green Cytotoxicity Assay to monitor cytotoxicity in HEK293 cells - 40 hour (AID 1224871); also: nearly all actives have a fitted effect of over 45% in size
# Settings: CellTox Green fluorescence; series mostly up to 76.8 µM
# Excerpt: National Center for Advancing Translational Sciences [NCATS]
# NIH Chemical Genomics Center [NCGC]
# U.S. Environmental Protection Agency [EPA]
# National Institutes of Environmental Health Sciences [NIEHS]
# National Toxicology Program [NTP]
# Cell-based models are critical for drug discovery. Determining the natural cytotoxic effects resulting from test compounds is an essential research activity. A CellTox Green Cytotoxicity Assay to monitor cytotoxicity in real time of continues cell culture during 40 hours of the compound treatment was used to screen Tox21 10K library compounds in Hek293 cells. CellTox Green Cytotoxicity Assay is a nonlytic, homogeneous, biofluorescent method to measure cytotoxicity in cell culture after experimental manipulation. The assay system uses a proprietary asymmetric cyanine dye that is excluded from viable cells but preferentially stains the dead cell's DNA. […] Viable cells produce no appreciable increases in fluorescence. Therefore, the fluorescence signal produced by the binding interaction with dead cell DNA is proportional to cytotoxicity.
# The mixture of Hek293 cell suspension and reagents were dispensed at 600cells/6 ul/well in 1536-well tissue culture treated black solid bottom plates using a Multidrop dispenser. After the assay plates were incubated at a 37 C/5% CO2 incubator for 5 hours, 23 nL of compounds dissolved in DMSO, positive and negative controls was transferred to the assay plate by a pintool work station. The plates were incubated at 37 C for 40 hours. The fluorescence intensity were measured at 0h, 8h, 16h, 24h, 32h and 40h time points using ViewLux plate reader during compound treatment.
# Potency is read from the fitted curve at half-maximal effect.
SMILES,Potency,cytotoxicity increase
ClC(Cl)Cl,inactive,–
Cc1cn([C@@H]2O[C@H](CO)[C@@H](O)[C@@H]2F)c(=O)[nH]c1=O,inactive,–
CCCCNC(=S)NCCCC,inactive,–
CCOC(=O)[C@H](CCc1ccccc1)N[C@@H](C)C(=O)N1Cc2cc(OC)c(OC)cc2C[C@H]1C(=O)O,inactive,–
CCCN(CCC)C(=O)C(CCC(=O)O)NC(=O)c1ccccc1 (stereo not given),inactive,–
OCCN1CCN(CCO)CC1,inactive,–
C=CC1CO1 (stereo not given),inactive,–
CCCOCCC,inactive,–
CC(=O)Nc1ccc(C)c(Cl)c1,inactive,–
Cc1ccc([N+](=O)[O-])cc1Cl,inactive,–
CN1CCC[C@@H]1Cc1c[nH]c2ccc(CCS(=O)(=O)c3ccccc3)cc12,inactive,–
CS(=O)(=O)c1ccc([C@@H](O)[C@@H](CF)NC(=O)C(Cl)Cl)cc1,inactive,–
CCOc1ccc(NS(=O)(=O)c2ccc(N)cc2)nn1,inactive,–
CCC(=O)Nc1ccc(O)cc1,inactive,–
c1ccc(CN(CC2=NCCN2)c2ccccc2)cc1,inactive,–
CCCCN1C[C@H](O)[C@@H](O)[C@H](O)[C@H]1CO,inactive,–
CC(C)Nc1nc(N)nc(Cl)n1,inactive,–
C=CC(C)(O)CC/C=C(\C)CCC=C(C)C (stereo not given),49 µM (active),–
CC1CN(c2ccccc2)NC1=O (stereo not given),inactive,–
Oc1ccccc1F,inactive,–

SMILES,Potency,cytotoxicity increase
C[C@@H](N)C(=O)O,inactive,–
CCCC1CCC(=O)O1 (stereo not given),inactive,–
CC(C)(C)c1ccc(OC(=O)c2ccccc2O)cc1,inactive,–
CCN(CC)CCOc1ccc(Cc2ccccc2)cc1,inactive,–
O=c1[nH]c(=O)n([C@H]2C[C@H](O)[C@@H](CO)O2)cc1C(F)(F)F,inactive,–
NC1=NCC2c3ccccc3Cc3ccccc3N12 (stereo not given),inactive,–
Nc1cccc(S(=O)(=O)O)c1,inactive,–
COc1ccc(Nc2ccc(OC)cc2)cc1,inactive,–
CN(CCCN1c2ccccc2CCc2ccccc21)CC(=O)c1ccc(Cl)cc1,inactive,–
CCOC(=O)CS,inactive,–
N#CSCC(=O)O,inactive,–
O=C(O)c1ccccc1Nc1cc(Cl)ccc1C(=O)O,–,-12.4% [at 15.8 µM] (inactive)
CCCCNc1cc(C(=O)O)cc(S(N)(=O)=O)c1Oc1ccccc1,inactive,–
C[C@@H]1CN(c2c(F)c(N)c3c(=O)c(C(=O)O)cn(C4CC4)c3c2F)C[C@H](C)N1,–,6.32% [at 15.8 µM] (inactive)
CCCNC(C)(C)COC(=O)c1ccccc1,inactive,–
CC(C)S,inactive,–
CCCCNc1ccc(C(=O)OCCN(CC)CC)cc1,inactive,–
CCCCCCCCCCCCOCCOS(=O)(=O)O,24.5 µM (active),–
CCCNC(C)C(=O)Nc1c(C)csc1C(=O)OC (stereo not given),inactive,–
CC1=CC(=O)CC(C)(C)C1=O,inactive,–

# Source: PubChem BioAssay (Tox21)
